Common to all, as to test: NCI-60 one-dose screen, 48 h (100 = growth as untreated, 0 = no growth, -100 = all killed)
Conditions in all cases: 10 µM unless noted

The test system of assay [1] is HCT-15 colon.
Assay [2] deals with HT29 colon.
The test system of assay [3] is SNB-75 CNS.
Assay [4] relates to SNB-19 CNS.
Assay [5] deals with U251 CNS.
The subject of assay [6] is PC-3 prostate.
The subject of assay [7] is SK-MEL-5 melanoma.
Assay [8] has as its system UACC-62 melanoma.
In assay [9] the test system is LOX IMVI melanoma.
Assay [10] concerns SK-MEL-28 melanoma.

Structures are written as SMILES. Compounds without any hit were thinned out: in the full panel of roughly 83,000, 20% have a hit.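 48-hour exposure, single concentration, 96-well plates; percent growth endpoint where 0 means no net growth. Active: below 10.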 A number with no mark means an inactive call. Activity calls are given as the source filed them.

Turning to `O=C(O)CCCCCCCCCCN1C(=O)/C(=C2/C(=O)N(CC(=O)O)c3ccc(Br)cc32)SC1=S`, the growth was 44.2% in [1]; 100% in [2]; 92.5% in [3]; 99.9% in assay [4]; 72% in assay [5]; 74.8% in assay [6]. For the same compound, the growth in assay [7] was 81.2%; in assay [8], 80.3%; in [9] it was 78.2%; in assay [10], 104%.

As for `Cc1nc2ccccc2c(/C=C/c2ccc(F)cc2)c1C(=O)/C=C/c1ccccc1`, the growth in assay [1] is -4.2% (active); in assay [2] it was 3.31% (active); in [3], 12.1%; in assay [4] it was 38.2%; in assay [5], -7.24% (active); in assay [6] it was 29.8%. The growth in assay [7] is 27.4%; in [8] it was 26.1%; in [9], -82.5% (active); in [10], 19.4%.

On to `O=C1/C(=C/c2cccc(Br)c2)COc2ccc(O)cc21`, for which the growth in assay [1] is 21.4%; in assay [2], 15%; in assay [3] it was 64.4%; in [4], 45.1%; in assay [5], 18.3%; in [6] it was 51.2%. Moreover, the growth is 88.3% in [7], 42.6% in assay [8], -37.1% (active) in assay [9] and 98.8% in assay [10].

In the case of `COC(=O)Cn1c2c(c3c(OC)cccc31)C(=O)c1ccccc1-2`, the growth in assay [1] is 101%; in [2], 95.8%; in assay [3] it was 90.8%; in [4], 90.5%; in assay [5], 89.9%; in assay [6], 87.4%. For the same compound, the growth in assay [7] was 102%; in [8] it was 93.3%; in assay [9], 91.8%; in assay [10] it was 97.1%.

On to `CNC(=O)Nc1ccc(-c2ccc3ncnc(Nc4cccc(Cl)c4)c3c2)cc1`, for which the growth is 45.9% in [1]; 29% in assay [2]; 54.6% in assay [3]; 69.6% in assay [4]; 54.9% in assay [5]; 45.1% in [6]. Besides, the growth is 56.1% in [7], 64.7% in assay [8], 60.8% in [9] and 58.9% in assay [10].

For `C/C(=C(\c1ccc(OCCN2CCCCCC2)cc1)c1ccc(OC(=O)c2ccccc2)cc1)c1ccc(Cl)cc1`, the growth in assay [1] was 7.21% (active); in [2], 1.67% (active); in assay [3], 73.7%; in assay [4], 57.9%; in assay [5], 29.8%; in [6], 33.8%. In addition, the growth in [7] was 55.6%; in assay [8], 28.4%; in assay [9], -38.9% (active); in [10], 51.7%.

`CN1CC(c2ccc(Br)cc2)C(C(=O)c2ccc(Br)cc2)C12C(=O)Nc1ccccc12` (stereo not given): the growth in assay [1] was 59.5%; in assay [2], 36%; in assay [3], 71.9%; in assay [4] it was 85.1%; in assay [5] it was 82.3%; in [6] it was 43.5%. In addition, the growth is 94.2% in [7], 63.9% in assay [8], 79.8% in [9] and 95.6% in assay [10].

With `COC1C(O)CC(OC2CC(OC3CC(O[C@@H]4C(=O)c5c(cc6cc(OC7CC(OC8CC(O)C(O)C(C)O8)C(O)C(C)O7)c(C)c(O)c6c5O)CC4[C@H](OC)C(=O)O)OC(C)C3O)OC(C)C2O)OC1C` (stereo not given in full), the growth in assay [1] is 48.6%; in assay [2] it was 20.3%; in assay [3], -22.7% (active); in assay [4] it was 21.4%; in assay [5], 0.444% (active); in assay [6] it was 21.8%. Moreover, the growth in assay [7] is -45.9% (active); in assay [8], -0.0213% (active); in assay [9], -12.7% (active); in assay [10], 3.33% (active).

For `Cc1ccc2c(c1)=C/C(=C\c1cc(-c3ccccc3)[nH]c1O)C(=O)N=2`, the growth in assay [1] was 26.7%; in assay [2], 7.77% (active); in assay [3], 48%; in [4] it was 34.1%; in assay [5], 40.1%; in assay [6], 61.2%. In addition, the growth in assay [7] is 47%; in [8], 29.9%; in [9], 35.8%; in assay [10], 60.8%.

`Cc1ccc(S(=O)(=O)c2nc(-c3ccccc3)oc2SCC(N)=O)cc1`: the growth in [1] was 95.3%; in assay [2], 85.7%; in [3], 90.4%; in [4], 99.5%; in [5] it was 105%; in assay [6], 85.6%. In addition, the growth in assay [7] was 94.9%; in [8], 105%; in [9], 96%; in assay [10] it was 108%.

For the compound `COc1ccc(-c2cc(-c3cn(-c4cccc(Cl)c4)nc3-c3ccc(OC)cc3)on2)cc1`, the growth was 91.2% in [1]; 93.6% in assay [2]; 99.2% in assay [3]; 92.7% in [4]; 90.2% in [5]; 86.5% in assay [6]. The growth in assay [7] is 98%; in assay [8] it was 94%; in [9], 102%; in [10], 105%.

As to `Cc1cc2oc(/C=C/c3ccccc3)cc(=O)c2c(C)c1Cl`, the growth was 95.7% in [1]; 107% in assay [2]; 116% in assay [3]; 89.8% in assay [4]; 94.3% in assay [5]; 96.7% in assay [6]. Also, the growth in assay [7] was 96%; in [8] it was 90.5%; in assay [9] it was 109%; in assay [10] it was 94.6%.

On to `CCN1CCN(CCNc2nccc(-c3c(-c4ccc(F)c(O)c4)nc4occn34)n2)S1(=O)=O`, for which the growth is 17.8% in assay [1]; 20.1% in assay [2]; 83.5% in [3]; 73.7% in assay [4]; 45.7% in [5]; 13.7% in assay [6]. Besides, the growth in [7] is -22.7% (active); in assay [8], -44.9% (active); in assay [9] it was 15.6%; in assay [10], 42.2%.

`COc1ccc(N=C2NN=C(c3c[nH]c4ccccc34)CS2)cc1OC`: the growth is 43.3% in [1]; 25.3% in [2]; 42.2% in assay [3]; 51.8% in [4]; 44.8% in assay [5]; -41.3% (active) in [6]. Besides, the growth is 51.9% in [7], 35.6% in [8], 45.1% in assay [9] and 63.7% in [10].

For the origin of these results see PubChem BioAssay (NCI).
